In this test the test system is RARa homodimer (NR concentration 270 nM). Kind of test: PBM binding z-score (relative to random genomic background probes); higher = stronger binding; sequences stand for … in GC…GCGATTGACAGCGTAGAATGAAGG
In outline: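 Antibodies against each partner of ligand-free nuclear receptor dimers (one per run) detected binding on custom Agilent 4×180K protein-binding microarrays after 1 h incubation. The double-stranded probes had 34-nt variable regions carrying direct-repeat seeds, single-nucleotide variants, half-site ablations and random human genomic background sequences. Binding z-scores, from regression-normalized fluorescence, use the random background probes as reference.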
In turn, TCAGACACGTGAAGGTAACTCAGGTACGCAGTCG returned a PBM binding z-score of -0.256.

Turning to CCTACTGGGCCATTCAAAGGTCATTGATCATATG, the PBM binding z-score worked out at 0.686.

Consider CGTCAAAGTTCAAGGTAACGTATCAGAAAGCAGC, for which the PBM binding z-score is 1.28.

For CCGTGTAGGTTATGGGGCATTCAGGCAACGGTGA, the PBM binding z-score was 0.31.

Sequence CGTCCAAGGTCAATGCTAGGTCCGTGAAAGCATT had a PBM binding z-score of 1.32.

Sequence TCTTGTAGATCAAGCAGGTTACGAAAGCCTGAGT had a PBM binding z-score of -0.22.

On to ATCTCTAGGTAAAGTTCAGTGCAAGATCGATAGA, for which the PBM binding z-score worked out at 1.38.

AGTCAAAGTTCATCTAGGTGACGTAAGATATGCT displayed a PBM binding z-score of 1.44.

In turn, CGTCCAAGATCAGAGAGGTCAGTGAATGCCGAGT returned a PBM binding z-score of 1.49.

With CAGCCTAGGTCAGAGCCAGTATAGGAGGAACGTT, the PBM binding z-score was found to be 0.33.

Regarding GCTAGCTGGTCAGTAAAAGGTCACACACCGGTCG, the PBM binding z-score was 2.36.

As for TCTGCTAGCTCAACGATGGTCAGCTAATCTGCTA, the PBM binding z-score was -1.12.

As for AGAATGAGGTTATACGTAGATTAGGGAAGAAAGT, the PBM binding z-score was determined as 0.516.

TCTTGTAGATCAATTGAGGTTAAGAAAGTGCGCT gave a PBM binding z-score of 0.164.

Sequence GGAACGAGGGCAACTTGATAGCAGAGTTTGATGG had a PBM binding z-score of 0.251.

Regarding TCGAGTAAGTTAGGGGCATTCAGAATGGCGTCGA, the PBM binding z-score is -0.608.

Sequence CCTACTGGGCCAAAGGTCATTGCTTCCAATGCTC showed a PBM binding z-score of 0.417.

The sequence TTACCAAGGTGAAGATCGTTGATCCCTCTGTAGA showed a PBM binding z-score of -0.66.

On to CCAGGCAGGTGAAAGGTAACTCAGTCTGGTACGC, for which the PBM binding z-score is -0.973.

For CCTCGGAGGACAGAAGGTCAGAGGTGTCCGCTTT, the PBM binding z-score was determined as 0.0276.

With GCGACTGGGGCAAAGCAGGTTACCATTAGGTTGG, the PBM binding z-score was -0.535.

As for TCTCGGAGAACACGAAAGGTCAGAGCTCGACATC, the PBM binding z-score is 0.536.

With CCTTACGGGTCAAGAGGTTATAGCACGACGAGCG, the PBM binding z-score was found to be 0.579.

For TAGCCTAGGTCGTGGGCCAGTATACCACGCGAAC, the PBM binding z-score is -0.754.

On to TCATATAGGTAAATGCTAGGTGAAGGTCCGATCT, for which the PBM binding z-score amounted to 1.04.

CCGAGTAGGTTATGGGGCATTCTGGCAACGGTGA displayed a PBM binding z-score of 0.262.

On to TCATATAGGTTAACAGGTGAAAGTCCGTAAGTTA, for which the PBM binding z-score worked out at 1.1.

With CCTCGGAGGACAGAAGGTCAGAGATGTCCGCTTT, the PBM binding z-score is 0.613.

The sequence GCTTGTAGATCAATGTTAAGAAAGACTAAGCTAA gave a PBM binding z-score of -0.306.

For GGAACGAAGGCAAGTTGATAGCAGAGTTTGATGG, the PBM binding z-score was -0.746.

For CCTAGTTGGCCAGGAGGTCACACACCGGATATGA, the PBM binding z-score was found to be 1.39.

For GATACAGGATCAAGGCCAGAGTACGCGTATTGAT, the PBM binding z-score is -0.179.

In the case of ATATGTAGGTTATCGAGTCATTCAGTTTGCGCAT, the PBM binding z-score was determined as 1.

ACTATCAGTTGACTTAGGGCAACCGATACGACGC yielded a PBM binding z-score of 0.08.

Consider CATACAAGGTCAGCTAGGCCAGAGTAGGGACGGC, for which the PBM binding z-score is 1.39.

In turn, CGTCGAAGTTCAACTAAGGTAACGTAAAGCACGC came in with a PBM binding z-score of 0.757.

As to ATATGTAGGTTATATCCGGGTCATTCAGGCTATG, the PBM binding z-score was found to be 1.12.

Sequence TCTGGTTGGTCACGGAGGTCACACACGACGGGTA gave a PBM binding z-score of 2.

Sequence TCGAGTAGGTTAGTCGGGGCATGCAGCCAACATA had a PBM binding z-score of -0.677.

Sequence CCTAACGGGTCACGAGGTTATAGCACGACGAGCG showed a PBM binding z-score of 1.42.
